These results are taken from PubChem BioAssay AID488862 (Broad Institute, 2010).

Usually inhibition stands for the change of the read-out against control, counted positive when it falls.

Among all 340,000 compounds or so, about 1,200 (0.35%) were called active. The full list was thinned out, with actives kept by preference. Values without a mark were called inactive. No stated cut-off is given here; in the data, active means inhibition above about 52%; inactive means the rest.

A short description of the assay: inhibition of PrP 5' UTR reporter expression (AID 488862). Further: 0 = median of the neutral control wells. The following applies: cell-based PrP 5' UTR mRNA reporter, plate reader; stronger effect = higher value; concentration not given here.
Consider `CNC(=S)N1CCN(c2ccccn2)CC1`, for which the inhibition is 2.28%.

As for `CN1CCN(c2ccc([N+](=O)[O-])c(Sc3nc4ccccc4[nH]3)c2)CC1`, the inhibition was -6.9%. As for `C/C(CC(=O)Nc1ccc(C)cc1C)=N\NC(=O)C(C)C`, the figure is -21%; as for `CCOC(=O)c1cc2sccc2n1Cc1ccc(C#N)cc1`, -13.3%; as for `COc1cccc2c1C(=O)c1c(O)c3c(c(O)c1C2=O)CC(O)(C(C)=NNC(=O)c1ccc(Cl)c(Cl)c1)CC3OC1CC(N)C(O)C(C)O1` (configuration not stated), 81% (active).

Consider `NC(=O)c1ccc(NC(=O)COC(=O)c2ccc([N+](=O)[O-])cc2)cc1`, for which the inhibition was 61.8% (active). Turning to `COc1ccc(OC)c(Cc2cnc3nc(N)nc(N)c3c2C)c1`, the inhibition was 65.3% (active).

`CC(=O)Nc1ccc(NC(=O)CSc2nnc(COc3ccccc3C)n2CC2CCCO2)cc1` (configuration not stated): the inhibition was -3.51%.

As for `N#Cc1nc(N)nc(N(c2ccccc2)c2ccccc2)n1`, the inhibition was -20.2%. To `CC(=O)Nc1ccc(C(=O)OCC(=O)Nc2ccc([N+](=O)[O-])cc2C(F)(F)F)cc1` belongs -18.6%; to `CC(=O)c1sc(NC(=O)CCN2C(=O)C3CC=CCC3C2=O)nc1-c1ccccc1` (configuration not stated), -19.1%; to `O=C(Nc1ccc([N+](=O)[O-])cc1)OCCc1ccccn1`, -55.9%.

Regarding `O=S(=O)(Nc1ccc2nc(N3CCOCC3)sc2c1)c1ccccc1`, the inhibition was -104%.

With `CCOCCN(C=O)c1cccc(OC)c1`, the inhibition was -5.07%.

`CCOC(=O)N1CCC(N2Cc3cccc(C(=O)Nc4c(C)cccc4CC)c3C2=O)CC1`: the inhibition was -4.9%.

On to `COc1ccc(C(C)=O)cc1CSc1nc2nc(C)cc(C)n2n1`, for which the inhibition was 3.27%. As for `Cc1noc(C)c1S(=O)(=O)Nc1ccc(C(=O)N2CCN(c3ccc(F)cc3)CC2)cc1`, the figure is 44.2%. As for `O=C1[C@@H](c2ccccc2)[C@@H](c2ccccc2)N1c1cccnc1`, the figure is 59.7% (active). As for `CCOc1ccc(Br)cc1S(=O)(=O)Nc1ccc(S(=O)(=O)Nc2cc(C)on2)cc1`, the figure is -17.7%; as for `Cc1ccc(C(=O)Nc2nc3ccc(Cl)cc3s2)o1`, -73.3%. Take `Cc1ccc(-c2cc(C(=O)NCc3cn(C)nc3C)c3cc(Br)ccc3n2)cc1`: the inhibition was -28.8%.

For the compound `CC(C)(C)C1CCC(C(=O)Nc2cccnc2)CC1` (configuration not stated), the inhibition was -7.89%. On to `O=[N+]([O-])c1ccc(NC(=S)N2CCN(c3ccccn3)CC2)cc1`, for which the inhibition is -31.5%. As to `Cc1ccccc1N1C(=O)C2ON(c3ccccc3)C(c3ccncc3)C2C1=O` (configuration not stated), the inhibition is -40.3%.

On to `COc1cc(OC)cc(C(=O)N[C@H](C(=O)Nc2nc3ccccc3[nH]2)C(C)C)c1`, for which the inhibition is 67.8% (active). In the case of `COCC(C)n1c(C)cc(C(=O)CSc2cc(C)c3ccccc3n2)c1C` (configuration not stated), the inhibition is -11.2%.

On to `COc1cc(SC)ccc1C(=O)Nc1nc(C)cs1`, for which the inhibition was 87% (active). `Cc1cc(NC(=O)Nc2ccc(Cl)cc2)n(-c2ccccc2)n1`: the inhibition is -39.6%. Regarding `O=C1C(=O)N(c2ccccc2)C(c2ccccc2)C1c1ccccc1` (configuration not stated), the inhibition is -4.98%. For the compound `COc1ccc(C(=O)OCC(=O)c2cc(C)n(CC3CCCO3)c2C)cc1[N+](=O)[O-]` (configuration not stated), the inhibition is -11.7%.

On to `Cc1ccc(-n2c(-c3ccc(Cl)cc3)n[nH]c2=S)cc1`, for which the inhibition was -0.525%. To `Cn1c(Cc2cccs2)nnc1SCC(=O)Nc1ccccc1` belongs -26.4%. To `Cc1c(CN2CCCC(C(=O)c3cccc(Cl)c3)C2)c(=O)n(-c2ccccc2)n1C` (configuration not stated) belongs -12.1%; to `CCOc1ccc(CN(Cc2ccco2)C(c2cccs2)c2nnnn2C(C)(C)C)cc1` (configuration not stated), -13.3%; to `CCC(C)Cn1c(O)cc2nn(-c3nc4ccccc4s3)c(=O)c-2c1C` (configuration not stated), 92.2% (active). For `O=C(O)CCCCCNc1ncnc2ccc(Br)cc12`, the inhibition was 6.38%. To `Cc1nc(N=C(N)N)nc2c(C)cccc12` belongs -22.8%; to `CSc1nc(-c2ccccc2)nc(C(Cl)Cl)n1`, 86.3% (active). On to `CCOc1cc(NC(=O)CCl)c(OCC)cc1NC(C)=O`, for which the inhibition was -34.2%. As for `CC(C)c1ccc(/C=C/C(=O)NCCCN2CCOCC2)cc1`, the figure is -9.62%; as for `OCC1(Cc2ccccc2)CCN(Cc2cc3ccccc3o2)CC1`, 74.7% (active). As for `CC(NC(=O)c1cccc2ccccc12)c1ccc2c(c1)CCCC2` (configuration not stated), the figure is -15.9%. Turning to `COc1ccc(-n2c(Cc3cccn3C)nnc2SCC(=O)Nc2cc(C)cc(C)c2)cc1`, the inhibition was 6.37%. To `CCOC(=O)C1=C(N)N(c2ccc(C)cc2)C2=C(C(=O)CCC2)C1c1cccs1` (configuration not stated) belongs -23.6%; to `O=C(CSc1ncnc2sccc12)N1CCN(C(=O)c2cccs2)CC1`, 87.3% (active); to `Clc1ccc2nc3c(c(-c4ccccc4)c2c1)CNCC3`, -16%.

For the compound `COc1cccc(/C=N\Nc2nncc(-c3ccccc3)n2)c1`, the inhibition is -63.5%.
